From PubChem BioAssay
RGS4-Gao reg – modulators of RGS4 binding to Galphao, primary screen, biochemical, multiplexed bead flow cytometry; actives lie on both sides; hit rate 0.33% among 220,000; binding response (% of control), % at 10 µM; in the data active = binding response below about 49% or above about 150%; inactive = in between;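 also: fluorescent Galphao activated with aluminum fluoride binding bead-coupled RGS4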
Target sequence (P09471 whole entry, looked up): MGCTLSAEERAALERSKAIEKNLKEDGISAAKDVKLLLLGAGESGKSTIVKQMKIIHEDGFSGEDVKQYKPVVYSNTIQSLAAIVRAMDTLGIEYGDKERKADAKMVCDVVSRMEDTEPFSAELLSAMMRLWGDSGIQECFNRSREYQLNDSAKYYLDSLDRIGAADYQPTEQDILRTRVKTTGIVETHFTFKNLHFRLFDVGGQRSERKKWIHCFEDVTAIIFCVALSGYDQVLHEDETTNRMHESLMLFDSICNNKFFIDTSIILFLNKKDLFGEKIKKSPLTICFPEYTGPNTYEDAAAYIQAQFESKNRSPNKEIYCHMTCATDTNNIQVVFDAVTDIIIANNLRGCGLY
Avidin bead fluor – green autofluorescence of compounds with avidin beads – biophysical, 488/530 nm, flow cytometry, artefact control, profiling panel; compound fluorescence 488/530 nm; stronger effect = higher value; hit rate 0.38% among 220,000; fluorescence (KMESF) at 10 µM; in the data active = fluorescence above about 47
RGS7-Gao reg – RGS7-Galphao binding modulators, primary screen, biochemical, multiplexed bead flow cytometry; Guanine nucleotide-binding protein G(o) subunit alpha (Homo sapiens), P09471; actives lie on both sides; binding response (% of control), % at 10 µM; hit rate 0.35% among 220,000; AID 1439, 2008; in the data active = binding response below about 49% or above about 150%; inconclusive = no clear call, values can overlap the other calls; inactive = in between;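 also: fluorescent Galphao held in activated GDP-AlF4 state binding bead-coupled RGS7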
RGS16-Gao – modulators of RGS16 binding to Galphao, primary screen, biochemical, human proteins, multiplexed bead flow cytometry; bead-based flow cytometry RGS16-Galphao binding, fluorescence; actives lie on both sides; binding response (% of control), % at 10 µM; hit rate 0.38% among 220,000;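 also: Galphao activated by GDP with aluminum fluoride before binding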
GSH fluor – compound fluorescence on glutathione beads, profiling panel, artefact control, biophysical, 488/530 nm, flow cytometry; GSH beads flow cytometry, compound fluorescence 488/530 nm; stronger effect = higher value; fluorescence (KMESF) at 10 µM; hit rate 0.25% among 190,000; AID 1776, 2009; in the data active = fluorescence above about 89;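 also: glutathione beads carrying GST-tagged Bcl family fusion proteins plus one bare bead set; values are compound well signal with DMSO vehicle wells as background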
RGS8-Gao reg – RGS8-Galphao binding modulators, primary screen, biochemical, multiplexed bead flow cytometry; actives lie on both sides; response (percent of control binding), % at 10 µM; hit rate 0.34% among 220,000; in the data active = response below about 60% or above about 140%; inactive = in between;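 also: Galphao activated as the GDP aluminium fluoride complex binding bead-coupled RGS8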
RGS-Gao – modulators of RGS–Galpha-o binding, primary screen, biochemical, multiplexed beads, flow cytometry, RGS4/7/8/16/19; shares compounds with RGS16-Gao; multiplexed bead flow cytometry; RGS4–Galpha-o binding response, % at 10 µM; hit rate 99% among 1,600; AID 1504, 2009;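 also: fluorescently labeled Galpha-o bound to GDP with aluminium fluoride binding biotinylated RGS beads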
Target sequence (P09471 whole entry, looked up): as above
Target sequence (P49798 whole entry, looked up): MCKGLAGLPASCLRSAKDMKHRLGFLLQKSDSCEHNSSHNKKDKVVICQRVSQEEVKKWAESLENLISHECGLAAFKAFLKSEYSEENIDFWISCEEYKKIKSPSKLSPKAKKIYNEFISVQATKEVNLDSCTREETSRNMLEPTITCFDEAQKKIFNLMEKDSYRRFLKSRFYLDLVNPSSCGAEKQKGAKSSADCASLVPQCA
Avidin counter – disruption of biotin probe capture by avidin, counter-screen for RGS protein interaction modulators, biochemical, flow cytometry, bead-based; 1,700 tested, under 10 active; inhibition, % at 10 µM; shares compounds with RGS16-Gao; streptavidin beads, fluorescein-biotin binding;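 active = inhibition above 50%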;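 also: median green fluorescence of gated singlet beads compared with DMSO control wells; 0% = DMSO wells and 100% = complete loss of bead fluorescence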
RGS8-Gao single – RGS8-Galphao binding modulators, confirmation, biochemical, multiplexed bead flow cytometry, single concentration; shares compounds with RGS16-Gao; bead-based flow cytometry RGS8-Galphao binding, fluorescence; actives lie on both sides; binding response (% of control), % at 10 µM; hit rate 3% among 1,700; AID 1836, 2009; in the data active = binding response below about 72% or above about 130%; inactive = in between;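 also: Galphao activated as GDP AlF4 complex before binding bead RGS8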
RGS7-Gao confirm – RGS7-Galphao binding modulators, confirmation, biochemical, multiplexed bead flow cytometry, single concentration | shares compounds with RGS16-Gao | bead-based flow cytometry RGS7-Galphao binding; actives lie on both sides | response (percent of control binding), % at 10 µM | hit rate 7.8% among 1,700; in the data active = response below about 75% or above about 130%; inactive = in between;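 also: fluorescent Galphao activated with GDP and aluminum fluoride binding bead-coupled RGS7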
RGS16-Gao single – modulators of RGS16-Galphao protein binding, confirmation, biochemical, single concentration, multiplexed bead flow cytometry. response (% of control binding), % at 10 µM. AID 1838, 2009. hit rate 4% among 1,700. bead-based flow cytometry; actives lie on both sides. shares compounds with RGS16-Gao; in the data active = response below about 74% or above about 130%; inactive = in between;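 also: Galphao activated as the GDP aluminium fluoride complex binding bead-coupled RGS16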
RGS4-Gao single – modulators of RGS4-Galphao protein binding, confirmation, biochemical, single concentration, multiplexed bead flow cytometry | shares compounds with RGS16-Gao | actives lie on both sides | binding response (% of control), % at 10 µM | hit rate 4% among 1,700; in the data active = binding response below about 74% or above about 130%; inactive = in between
RGS19-Gao conf – regulators of RGS19-Galphao binding, confirmation, biochemical, single point, multiplexed bead flow cytometry; bead-based flow cytometry RGS19-Galphao binding; actives lie on both sides; response (percent of control binding), % at 10 µM; hit rate 5% among 1,700; AID 1841, 2009; shares compounds with RGS16-Gao; in the data active = response below about 50% or above about 160%; inactive = in between;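 also: 100% = no compound control and 0% = blank background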
Starred values were filed as active, the others as inactive; ? = inconclusive; . = not tested or not shown; [ ] = another dose, or the depositor's remark. This is a sample that favours compounds with a hit; in the whole collection about 1.2% have one here. Unless noted, no rule for the calls is given here.

SMILES	RGS4-Gao reg	Avidin bead fluor	RGS7-Gao reg	RGS16-Gao	GSH fluor	RGS8-Gao reg	RGS-Gao	Avidin counter	RGS8-Gao single	RGS7-Gao confirm	RGS16-Gao single	RGS4-Gao single	RGS19-Gao conf
Nc1nnc(SCC(=O)OCC(=O)NC23CC4CC(CC(C4)C2)C3)s1	19*	-1	?	7.7*	12	13*	.	0	106	109	107	105	97
Cc1c(Cl)c(C(F)(F)F)nn1CC(=O)NCc1ccccc1	98	6	99	102	15	102	.	.	.	.	.	.	.
Cc1ccccc1-n1c(SCC(=O)NC(N)=O)nc2sc(-c3ccccc3)cc2c1=O	81	8	79	-3.3*	4	65	81*	1	103	103	106	104	104
Cc1cc(C)c(S(=O)(=O)/N=C2/C=C(Sc3ncn[nH]3)C(=O)c3ccccc32)cc1C	90	5	84	-0.4*	22	60	90*	.	.	.	.	.	.
Cc1nnc(SCC(=O)N2c3ccccc3CC2C)[nH]c1=O (stereo not given)	100	3	98	100	8	106	.	.	.	.	.	.	.
Cc1ccc(N(CC(=O)N2CCN(C3CCCCC3)CC2)S(=O)(=O)c2cccnc2)cc1	109	8	108	260*[activator]	11	135	109*	.	.	.	.	.	.
CCCN1CN(c2ccccc2)C(=S)N(c2ccccc2)C1	195*[activator]	3	?	169	.	136	.	0	101	99	100	100	104
COc1cc2c(cc1OC)C(C1C(=O)CC(C)(C)CC1=O)N(C(=O)CCl)CC2 (stereo not given)	90	7	92	17*	7	74	90*	0	99	99	101	100	103
O=c1c2ccccc2sn1-c1cc(S(=O)(=O)N2CCOCC2)ccc1N1CCOCC1	99	1	123	0.6*	19	48*	99*	.	.	.	.	.	.
COc1ccc(C2CC(=O)c3cnc(N4CCc5ccccc54)nc3C2)c(OC)c1 (stereo not given)	103	10	99	106	10	104	.	.	.	.	.	.	.
COC(=O)Nc1csc2c1NC(=O)CCCC2	-9.2*	-1	?	-4.2*	.	18*	.	-1	95	84	91	93	99
N#Cc1cccc(C(c2nnnn2Cc2ccccc2)N2CCCC2)c1 (stereo not given)	102	7	107	107	36	102	.	.	.	.	.	.	.
CC1(C)C=Cc2c(c3ccccc3[nH]c2=O)O1	102	24	102	102	14	99	.	.	.	.	.	.	.
O=C(NCCCN1CCOCC1)c1sc2cc([N+](=O)[O-])ccc2c1Cl	100	6	?	25*	17	75	100*	0	65*	95	13*	79	30*
Cc1cc(NC(=O)c2ccc(C)s2)n(-c2nc3ccccc3[nH]2)n1	14*	-2	13*	0.3*	6	12*	.	0	95	87	90	92	92
O=C(Nc1ccccc1C(=O)N1CCOCC1)c1ccncc1	104	12	103	101	28	100	.	.	.	.	.	.	.
FC(F)(F)c1nnc2ccc(N3CCCCCC3)nn12	149	6	122	.	30	173*[activator]	149*	-1	101	88	93	96	96
CC1=C(C(=O)NCc2ccccc2)C(c2cccs2)n2ncnc2N1 (stereo not given)	69	3	81	-63*	4	79	69*	1	98	100	101	100	102
CCOP(=O)(OCC)C(Nc1ccc(F)cc1)c1ccccc1 (stereo not given)	149	.	.	.	.	.	.	1	100	94	99	99	94
NC(=S)NNC(=O)c1cccc(Br)c1	105	29	100	104	19	102	.	.	.	.	.	.	.
Cc1ccc(CN2CCN(/N=C/c3ccc(C(=O)O)cc3)CC2)cc1	100	14	98	98	9	100	.	.	.	.	.	.	.
CCOC(=O)CC/C(C)=N\N=C1\SC(CC(=O)O)C(=O)N1c1ccccc1 (stereo not given)	97	3	?	98	.	98	.	.	.	.	.	.	.
C=CCNC(=S)N1CCN(C2CCCCC2)CC1	95	8	?	89	.	93	.	.	.	.	.	.	.
CC(C)n1nc(C(=O)OCC(=O)c2c[nH]c3ccccc23)c2ccccc2c1=O	.	.	.	.	41	.	.	0	91	81	84	87	61
